Assays:
Test in all cases: DAPPL (digital affinity profiling via proximity ligation, sequencing); 10 mM Tris-HCl pH 7.5, 50 mM NaCl, 1 mM DTT, 4% glycerol, room temperature, 30 min; GST-TFs on glutathione beads, 16-mer random dsDNA library, 0.1% formaldehyde crosslink after washing; high values mean tight binding
[1] = target: T1, FLI1 (Homo sapiens, UniProt Q01543 1-452); details: protein: recombinant; tags: N-terminal GST; dsDNA, one strand shown
T1 sequence: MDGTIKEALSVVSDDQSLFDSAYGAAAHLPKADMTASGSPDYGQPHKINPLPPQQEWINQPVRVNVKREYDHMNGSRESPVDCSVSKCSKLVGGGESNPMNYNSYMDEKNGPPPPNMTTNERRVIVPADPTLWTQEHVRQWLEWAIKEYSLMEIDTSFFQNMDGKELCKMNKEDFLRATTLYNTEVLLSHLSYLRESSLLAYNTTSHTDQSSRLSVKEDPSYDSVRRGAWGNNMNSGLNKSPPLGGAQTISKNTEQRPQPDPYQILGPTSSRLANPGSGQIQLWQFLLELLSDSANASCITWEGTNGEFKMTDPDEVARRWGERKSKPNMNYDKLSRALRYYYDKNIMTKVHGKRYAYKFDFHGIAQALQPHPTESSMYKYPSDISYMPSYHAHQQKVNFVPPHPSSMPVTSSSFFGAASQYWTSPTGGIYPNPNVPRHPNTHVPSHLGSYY
In short: (§1)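 GST fusions of human transcription factors were expressed in yeast and captured with glutathione beads. Once given DNA barcodes and pooled alongside a tag-only sample, they were incubated for 30 min at room temperature with 200 nmole of a random double-stranded 16-mer DNA library in Tris/NaCl/DTT/glycerol buffer, then washed, crosslinked (0.1% formaldehyde), proximity-ligated, PCR-amplified and sequenced on an Illumina NextSeq500. The binding signal of each hexamer is its read frequency for a factor divided by its frequency for the tag-only sample.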

[2] = target: T2, ELK1 (Homo sapiens, UniProt P19419 1-428); details: protein: recombinant; tags: N-terminal GST; dsDNA, one strand shown
T2 sequence: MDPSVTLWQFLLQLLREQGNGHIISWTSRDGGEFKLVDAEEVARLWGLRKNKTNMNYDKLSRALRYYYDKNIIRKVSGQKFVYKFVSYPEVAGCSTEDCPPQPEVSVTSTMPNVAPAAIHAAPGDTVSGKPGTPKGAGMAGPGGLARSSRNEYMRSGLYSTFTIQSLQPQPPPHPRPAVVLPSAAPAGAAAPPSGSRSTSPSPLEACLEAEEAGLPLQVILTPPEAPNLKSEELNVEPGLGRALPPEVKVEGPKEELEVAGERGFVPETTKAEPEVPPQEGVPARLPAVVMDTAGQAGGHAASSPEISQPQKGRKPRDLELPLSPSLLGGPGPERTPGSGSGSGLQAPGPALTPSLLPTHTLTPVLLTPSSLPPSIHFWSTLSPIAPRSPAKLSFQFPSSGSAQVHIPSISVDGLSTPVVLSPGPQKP
In short: as §1

[3] = target: T3, GABPA (Homo sapiens, UniProt Q06546 1-454); details: protein: recombinant; tags: N-terminal GST; dsDNA, one strand shown
T3 sequence: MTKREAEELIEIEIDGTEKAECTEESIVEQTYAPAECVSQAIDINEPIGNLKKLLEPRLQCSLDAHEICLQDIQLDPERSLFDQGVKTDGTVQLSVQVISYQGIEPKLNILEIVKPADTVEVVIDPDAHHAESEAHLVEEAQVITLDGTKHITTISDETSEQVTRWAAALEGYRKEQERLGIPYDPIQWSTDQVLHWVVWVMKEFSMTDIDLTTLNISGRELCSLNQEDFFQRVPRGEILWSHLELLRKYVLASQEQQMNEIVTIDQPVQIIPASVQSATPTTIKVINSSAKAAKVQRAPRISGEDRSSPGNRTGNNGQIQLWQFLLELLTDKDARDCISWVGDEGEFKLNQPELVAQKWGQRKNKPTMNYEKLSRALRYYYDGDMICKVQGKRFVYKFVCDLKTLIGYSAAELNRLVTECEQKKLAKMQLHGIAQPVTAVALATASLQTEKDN
In short: as §1

[4] = target: T4, ERG (Homo sapiens, UniProt P11308 1-479); details: protein: recombinant; tags: N-terminal GST; dsDNA, one strand shown
T4 sequence: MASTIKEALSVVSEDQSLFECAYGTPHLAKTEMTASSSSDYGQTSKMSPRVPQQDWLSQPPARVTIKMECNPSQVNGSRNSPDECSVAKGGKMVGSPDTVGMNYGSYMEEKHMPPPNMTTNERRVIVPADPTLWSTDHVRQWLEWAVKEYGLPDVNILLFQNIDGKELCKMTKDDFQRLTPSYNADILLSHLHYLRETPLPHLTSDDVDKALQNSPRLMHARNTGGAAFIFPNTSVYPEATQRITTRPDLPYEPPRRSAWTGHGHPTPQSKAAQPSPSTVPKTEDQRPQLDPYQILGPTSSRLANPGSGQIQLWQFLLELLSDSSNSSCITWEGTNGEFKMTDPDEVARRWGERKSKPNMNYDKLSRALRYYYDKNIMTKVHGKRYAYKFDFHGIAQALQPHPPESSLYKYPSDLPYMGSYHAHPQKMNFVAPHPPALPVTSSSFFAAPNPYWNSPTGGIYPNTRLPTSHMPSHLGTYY
In short: as §1

[5] = target: ELF1 (Homo sapiens, UniProt P32519 1-619); details: protein: recombinant; tags: N-terminal GST; dsDNA, one strand shown
Chain of ELF1 (P32519 whole entry): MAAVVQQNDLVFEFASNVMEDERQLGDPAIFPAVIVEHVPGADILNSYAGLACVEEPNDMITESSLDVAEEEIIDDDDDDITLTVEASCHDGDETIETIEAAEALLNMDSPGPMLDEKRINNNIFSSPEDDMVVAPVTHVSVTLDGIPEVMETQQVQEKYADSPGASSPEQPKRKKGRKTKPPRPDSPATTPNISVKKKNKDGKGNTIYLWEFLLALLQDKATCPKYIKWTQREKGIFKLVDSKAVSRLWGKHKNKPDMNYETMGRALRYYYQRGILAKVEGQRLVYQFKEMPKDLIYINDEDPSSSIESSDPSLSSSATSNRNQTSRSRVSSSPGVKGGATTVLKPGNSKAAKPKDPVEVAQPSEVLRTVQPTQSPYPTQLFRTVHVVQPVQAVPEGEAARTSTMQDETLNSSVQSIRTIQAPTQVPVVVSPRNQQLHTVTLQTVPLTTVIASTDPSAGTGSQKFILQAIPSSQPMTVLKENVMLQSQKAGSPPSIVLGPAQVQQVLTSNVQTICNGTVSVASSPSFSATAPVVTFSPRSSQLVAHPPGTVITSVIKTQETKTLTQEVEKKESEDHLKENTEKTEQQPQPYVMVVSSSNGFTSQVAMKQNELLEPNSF
In short: as §1

[6] = target: T5, EHF (Homo sapiens, UniProt Q9NZC4 1-300); details: protein: recombinant; tags: N-terminal GST; dsDNA, one strand shown
T5 sequence: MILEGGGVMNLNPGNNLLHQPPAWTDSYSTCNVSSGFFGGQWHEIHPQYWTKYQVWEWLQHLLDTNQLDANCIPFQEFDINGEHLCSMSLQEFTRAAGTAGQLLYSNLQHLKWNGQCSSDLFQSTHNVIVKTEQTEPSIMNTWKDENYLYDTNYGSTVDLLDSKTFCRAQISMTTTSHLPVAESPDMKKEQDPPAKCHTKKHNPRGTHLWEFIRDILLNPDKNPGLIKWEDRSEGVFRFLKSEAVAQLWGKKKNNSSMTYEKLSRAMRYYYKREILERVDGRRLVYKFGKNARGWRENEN
In short: as §1

[7] = target: SPI1 (Homo sapiens, UniProt P17947 1-270); details: protein: recombinant; tags: N-terminal GST; dsDNA, one strand shown
In short: as §1

[8] = target: SPIB (Homo sapiens, UniProt Q01892 1-262); details: protein: recombinant; tags: N-terminal GST; dsDNA, one strand shown
Chain of SPIB (Q01892 whole entry): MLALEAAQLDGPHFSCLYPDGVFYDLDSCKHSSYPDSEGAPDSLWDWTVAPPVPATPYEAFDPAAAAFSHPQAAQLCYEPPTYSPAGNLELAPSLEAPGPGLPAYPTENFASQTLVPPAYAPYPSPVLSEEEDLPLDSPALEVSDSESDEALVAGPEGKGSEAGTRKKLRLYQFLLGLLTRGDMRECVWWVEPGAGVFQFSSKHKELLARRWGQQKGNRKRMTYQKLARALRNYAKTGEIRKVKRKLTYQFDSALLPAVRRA
In short: as §1

[9] = target: T6, ELK3 (Homo sapiens, UniProt P41970 1-407); details: protein: recombinant; tags: N-terminal GST; dsDNA, one strand shown
T6 sequence: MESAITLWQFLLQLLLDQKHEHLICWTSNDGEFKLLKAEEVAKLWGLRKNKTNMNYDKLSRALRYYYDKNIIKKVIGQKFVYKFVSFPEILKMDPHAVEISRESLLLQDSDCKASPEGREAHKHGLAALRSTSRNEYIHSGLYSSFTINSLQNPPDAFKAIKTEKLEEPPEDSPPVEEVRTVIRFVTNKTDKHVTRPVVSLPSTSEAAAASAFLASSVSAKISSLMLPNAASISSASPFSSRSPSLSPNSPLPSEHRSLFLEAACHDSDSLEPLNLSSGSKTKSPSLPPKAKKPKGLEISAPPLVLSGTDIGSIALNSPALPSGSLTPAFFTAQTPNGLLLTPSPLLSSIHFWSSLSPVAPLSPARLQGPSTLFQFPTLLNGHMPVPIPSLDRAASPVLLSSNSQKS
In short: as §1

[10] = target: T7, FEV (Homo sapiens, UniProt Q99581 1-238); details: protein: recombinant; tags: N-terminal GST; dsDNA, one strand shown
T7 sequence: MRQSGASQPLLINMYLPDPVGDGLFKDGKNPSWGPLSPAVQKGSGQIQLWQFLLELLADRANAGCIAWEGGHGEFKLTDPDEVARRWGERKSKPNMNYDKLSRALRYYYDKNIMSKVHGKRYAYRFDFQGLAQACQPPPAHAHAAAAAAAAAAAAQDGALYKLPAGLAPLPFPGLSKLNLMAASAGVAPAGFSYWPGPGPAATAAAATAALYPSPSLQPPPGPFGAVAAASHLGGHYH
In short: as §1

[11] = target: ETV5 (Homo sapiens, UniProt P41161 1-510); details: protein: recombinant; tags: N-terminal GST; dsDNA, one strand shown
Chain of ETV5 (P41161 whole entry): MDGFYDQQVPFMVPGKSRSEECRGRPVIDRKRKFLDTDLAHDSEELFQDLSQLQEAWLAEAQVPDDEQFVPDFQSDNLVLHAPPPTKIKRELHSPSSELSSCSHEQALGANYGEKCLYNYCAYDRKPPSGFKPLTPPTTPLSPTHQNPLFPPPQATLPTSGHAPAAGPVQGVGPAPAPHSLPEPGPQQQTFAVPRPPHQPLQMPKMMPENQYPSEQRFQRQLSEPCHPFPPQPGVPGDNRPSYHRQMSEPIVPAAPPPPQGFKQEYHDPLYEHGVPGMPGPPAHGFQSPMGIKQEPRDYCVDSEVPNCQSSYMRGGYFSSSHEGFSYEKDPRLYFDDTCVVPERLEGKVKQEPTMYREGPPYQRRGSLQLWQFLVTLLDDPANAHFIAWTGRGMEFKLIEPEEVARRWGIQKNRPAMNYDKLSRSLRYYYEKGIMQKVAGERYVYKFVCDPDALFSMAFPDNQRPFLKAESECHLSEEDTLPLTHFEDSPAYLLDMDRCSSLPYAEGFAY
In short: as §1

[12] = target: HSF1 (Homo sapiens, UniProt Q00613 1-529); details: protein: recombinant; tags: N-terminal GST; chain copies: 3; dsDNA, one strand shown
Chain of HSF1 (Q00613 whole entry): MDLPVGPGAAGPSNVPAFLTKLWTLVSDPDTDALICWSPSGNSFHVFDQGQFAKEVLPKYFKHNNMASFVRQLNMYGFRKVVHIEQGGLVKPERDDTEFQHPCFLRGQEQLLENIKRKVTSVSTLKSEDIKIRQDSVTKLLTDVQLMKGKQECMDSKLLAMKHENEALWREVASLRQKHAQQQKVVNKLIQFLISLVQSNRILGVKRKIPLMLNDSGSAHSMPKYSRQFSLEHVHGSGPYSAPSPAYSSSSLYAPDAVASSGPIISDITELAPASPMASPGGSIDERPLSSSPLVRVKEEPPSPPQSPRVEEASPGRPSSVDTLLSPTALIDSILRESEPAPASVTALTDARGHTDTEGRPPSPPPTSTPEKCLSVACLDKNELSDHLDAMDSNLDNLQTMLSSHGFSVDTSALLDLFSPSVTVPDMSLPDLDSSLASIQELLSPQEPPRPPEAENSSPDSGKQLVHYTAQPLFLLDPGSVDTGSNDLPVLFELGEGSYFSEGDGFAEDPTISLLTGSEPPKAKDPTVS
In short: as §1

[13] = target: T8, SPIC (Homo sapiens, UniProt Q8N5J4 1-248); details: protein: recombinant; tags: N-terminal GST; dsDNA, one strand shown
T8 sequence: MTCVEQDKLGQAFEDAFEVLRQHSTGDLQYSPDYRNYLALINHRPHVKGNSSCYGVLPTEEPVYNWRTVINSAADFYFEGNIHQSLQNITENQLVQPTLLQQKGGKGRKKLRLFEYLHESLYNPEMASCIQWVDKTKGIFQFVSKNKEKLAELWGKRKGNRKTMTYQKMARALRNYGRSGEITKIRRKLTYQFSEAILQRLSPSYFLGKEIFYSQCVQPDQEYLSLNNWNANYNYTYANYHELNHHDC
In short: as §1

[14] = target: ELF4 (Homo sapiens, UniProt Q99607 1-663); details: protein: recombinant; tags: N-terminal GST; dsDNA, one strand shown
Chain of ELF4 (Q99607 whole entry): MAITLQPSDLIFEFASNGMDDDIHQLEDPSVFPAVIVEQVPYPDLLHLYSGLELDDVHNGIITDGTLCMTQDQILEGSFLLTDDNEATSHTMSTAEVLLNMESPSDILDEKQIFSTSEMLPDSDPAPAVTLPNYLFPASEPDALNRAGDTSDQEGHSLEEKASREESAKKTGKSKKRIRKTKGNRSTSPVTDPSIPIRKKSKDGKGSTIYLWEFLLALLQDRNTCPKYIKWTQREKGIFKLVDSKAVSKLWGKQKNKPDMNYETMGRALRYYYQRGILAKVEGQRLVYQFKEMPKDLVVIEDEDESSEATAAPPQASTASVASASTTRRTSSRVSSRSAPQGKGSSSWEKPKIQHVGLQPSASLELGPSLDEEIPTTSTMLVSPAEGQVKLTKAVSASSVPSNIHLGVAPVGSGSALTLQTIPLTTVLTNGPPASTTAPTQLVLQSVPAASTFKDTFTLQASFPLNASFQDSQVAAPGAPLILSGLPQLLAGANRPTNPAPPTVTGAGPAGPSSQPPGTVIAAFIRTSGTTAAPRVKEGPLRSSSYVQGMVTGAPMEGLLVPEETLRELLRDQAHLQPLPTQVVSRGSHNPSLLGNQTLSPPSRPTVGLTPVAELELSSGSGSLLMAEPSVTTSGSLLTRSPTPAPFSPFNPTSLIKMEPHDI
In short: as §1

[15] = target: T9, ELK4 (Homo sapiens, UniProt P28324-2 1-405); details: protein: recombinant; tags: N-terminal GST; dsDNA, one strand shown
T9 sequence: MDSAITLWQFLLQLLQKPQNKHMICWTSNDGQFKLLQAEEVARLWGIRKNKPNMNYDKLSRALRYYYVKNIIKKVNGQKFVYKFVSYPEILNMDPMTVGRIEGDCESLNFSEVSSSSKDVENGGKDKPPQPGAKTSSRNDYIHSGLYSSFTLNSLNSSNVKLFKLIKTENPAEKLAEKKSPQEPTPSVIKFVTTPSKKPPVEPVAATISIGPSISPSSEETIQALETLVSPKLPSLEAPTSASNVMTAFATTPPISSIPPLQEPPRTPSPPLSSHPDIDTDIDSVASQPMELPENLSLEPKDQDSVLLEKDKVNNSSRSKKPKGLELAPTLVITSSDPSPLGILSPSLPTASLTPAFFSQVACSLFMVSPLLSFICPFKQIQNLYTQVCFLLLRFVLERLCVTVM
In short: as §1

[16] = target: T10, ETV2 (Homo sapiens, UniProt O00321 1-342); details: protein: recombinant; tags: N-terminal GST; dsDNA, one strand shown
T10 sequence: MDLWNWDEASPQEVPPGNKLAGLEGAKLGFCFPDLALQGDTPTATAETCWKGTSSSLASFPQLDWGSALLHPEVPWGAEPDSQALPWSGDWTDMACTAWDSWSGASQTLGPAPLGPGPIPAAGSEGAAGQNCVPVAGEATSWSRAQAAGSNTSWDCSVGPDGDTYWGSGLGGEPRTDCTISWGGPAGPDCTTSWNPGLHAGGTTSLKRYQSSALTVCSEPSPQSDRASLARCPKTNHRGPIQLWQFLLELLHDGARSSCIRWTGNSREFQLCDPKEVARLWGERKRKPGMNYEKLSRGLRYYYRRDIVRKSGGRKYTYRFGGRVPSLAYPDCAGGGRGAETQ
In short: as §1

[17] = target: T11, ELF3 (Homo sapiens, UniProt P78545 1-371); details: protein: recombinant; tags: N-terminal GST; dsDNA, one strand shown
T11 sequence: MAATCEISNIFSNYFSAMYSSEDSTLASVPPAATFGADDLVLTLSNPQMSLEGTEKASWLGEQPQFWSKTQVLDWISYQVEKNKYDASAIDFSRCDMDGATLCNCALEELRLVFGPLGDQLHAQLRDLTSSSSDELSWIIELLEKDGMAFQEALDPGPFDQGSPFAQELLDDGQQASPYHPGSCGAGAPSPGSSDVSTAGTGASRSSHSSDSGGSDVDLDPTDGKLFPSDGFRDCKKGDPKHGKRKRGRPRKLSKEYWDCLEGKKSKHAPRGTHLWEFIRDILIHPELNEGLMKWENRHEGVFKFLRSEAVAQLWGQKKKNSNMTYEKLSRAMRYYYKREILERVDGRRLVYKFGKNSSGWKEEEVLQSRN
In short: as §1

[18] = target: CRX (Homo sapiens, UniProt O43186 1-299); details: protein: recombinant; tags: N-terminal GST; dsDNA, one strand shown
Chain of CRX (O43186 whole entry): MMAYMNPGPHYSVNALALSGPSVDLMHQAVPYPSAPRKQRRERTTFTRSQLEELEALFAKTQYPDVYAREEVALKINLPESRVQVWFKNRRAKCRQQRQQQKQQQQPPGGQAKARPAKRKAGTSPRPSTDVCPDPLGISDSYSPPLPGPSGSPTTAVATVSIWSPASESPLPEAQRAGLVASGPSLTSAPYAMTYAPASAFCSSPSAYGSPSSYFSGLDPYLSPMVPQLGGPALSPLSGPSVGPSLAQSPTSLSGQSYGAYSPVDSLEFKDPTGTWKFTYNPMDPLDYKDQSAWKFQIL
In short: as §1

[19] = target: ETV1 (Homo sapiens, UniProt P50549 1-477); details: protein: recombinant; tags: N-terminal GST; dsDNA, one strand shown
Chain of ETV1 (P50549 whole entry): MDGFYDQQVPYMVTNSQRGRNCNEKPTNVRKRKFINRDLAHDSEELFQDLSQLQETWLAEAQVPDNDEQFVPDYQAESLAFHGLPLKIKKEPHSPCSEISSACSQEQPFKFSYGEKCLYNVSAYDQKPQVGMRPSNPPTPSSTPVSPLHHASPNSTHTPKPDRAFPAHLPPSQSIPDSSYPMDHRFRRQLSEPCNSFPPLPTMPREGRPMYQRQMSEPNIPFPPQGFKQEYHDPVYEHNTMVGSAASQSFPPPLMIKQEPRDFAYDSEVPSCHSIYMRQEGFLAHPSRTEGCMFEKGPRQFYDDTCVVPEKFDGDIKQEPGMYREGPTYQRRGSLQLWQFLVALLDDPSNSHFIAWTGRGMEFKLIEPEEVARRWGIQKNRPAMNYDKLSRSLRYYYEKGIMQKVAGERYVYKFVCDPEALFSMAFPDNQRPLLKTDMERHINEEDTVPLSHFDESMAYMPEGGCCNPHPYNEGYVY
In short: as §1

For TACGCA, the binding signal [1] was 1.18 fold enrichment (6-mer frequency, TF over GST control), the binding signal [2] was 1.2 fold enrichment (6-mer frequency, TF over GST control) and the binding signal [3] was 1.11 fold enrichment (6-mer frequency, TF over GST control). The binding signal [4] was 1.15 fold enrichment (6-mer frequency, TF over GST control), the binding signal [5] was 1.2 fold enrichment (6-mer frequency, TF over GST control) and the binding signal [6] was 1.26 fold enrichment (6-mer frequency, TF over GST control). For the same sequence, the binding signal [7] was 1.12 fold enrichment (6-mer frequency, TF over GST control), the binding signal [8] was 1.1 fold enrichment (6-mer frequency, TF over GST control) and the binding signal [9] was 1.25 fold enrichment (6-mer frequency, TF over GST control). The binding signal [10] was 1.16 fold enrichment (6-mer frequency, TF over GST control), the binding signal [11] was 1.21 fold enrichment (6-mer frequency, TF over GST control) and the binding signal [12] was 1.06 fold enrichment (6-mer frequency, TF over GST control). For the same sequence, the binding signal [13] was 1.16 fold enrichment (6-mer frequency, TF over GST control), the binding signal [14] was 1.23 fold enrichment (6-mer frequency, TF over GST control) and the binding signal [15] was 1.12 fold enrichment (6-mer frequency, TF over GST control). For the same sequence, the binding signal [16] was 1.15 fold enrichment (6-mer frequency, TF over GST control), the binding signal [17] was 1.19 fold enrichment (6-mer frequency, TF over GST control) and the binding signal [18] was 1.21 fold enrichment (6-mer frequency, TF over GST control). The binding signal [19] was 1.25 fold enrichment (6-mer frequency, TF over GST control).

Source: article PMC7862700, “An all-to-all approach to the identification of sequence-specific readers for epigenetic DNA modifications on cytosine”
